Compound activity as filed in PubChem.
SRC1 TRFRET art – TR-FRET detection interference compounds, primary screen, artefact control for PPARgamma SRC-1 recruitment agonists, biochemical, TR-FRET emission ratio | TR-FRET detection artefact counter-screen; hits give high values | TR-FRET ratio at 8 µM | 99,000 compounds, 0.34% hits | AID 1051, 2008; in the data active = TR-FRET ratio above about 2300
PPARg SRC2 recr – agonists of PPARg-SRC-2 recruitment, primary screen, biochemical, HTS | 200,000 compounds, 0.34% hits | Peroxisome proliferator-activated receptor gamma (Homo sapiens), P37231 | PPARgamma LBD-SRC-2 recruitment | AID 1032, 2008 | activation, % at 8 µM; in the data active = activation above about 22%
Target sequence (P37231 whole entry, looked up, the tested form may be a part): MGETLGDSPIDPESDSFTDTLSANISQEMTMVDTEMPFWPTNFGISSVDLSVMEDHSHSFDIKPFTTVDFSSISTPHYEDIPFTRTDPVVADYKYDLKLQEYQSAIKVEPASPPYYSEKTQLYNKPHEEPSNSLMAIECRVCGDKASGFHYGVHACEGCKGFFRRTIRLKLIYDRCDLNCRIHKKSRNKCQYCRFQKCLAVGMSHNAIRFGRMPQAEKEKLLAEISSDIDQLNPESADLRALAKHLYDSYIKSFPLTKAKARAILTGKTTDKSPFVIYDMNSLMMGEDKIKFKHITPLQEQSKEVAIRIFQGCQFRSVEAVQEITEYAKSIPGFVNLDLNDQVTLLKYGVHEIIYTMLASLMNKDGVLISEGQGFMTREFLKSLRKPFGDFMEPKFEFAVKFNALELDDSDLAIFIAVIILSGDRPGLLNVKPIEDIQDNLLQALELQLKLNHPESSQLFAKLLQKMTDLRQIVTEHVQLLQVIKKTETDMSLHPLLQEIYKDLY
TR-FRET SRC-2 ct – TR-FRET signal artefacts, primary screen, artefact control for PPARgamma SRC-2 agonist project, biochemical. TR-FRET artefact counter-screen; hits give high values. TR-FRET ratio at 8 µM. 200,000 compounds, 0.4% hits. AID 1049, 2008
SRC3 TRFRET art – TR-FRET detection interference compounds, artefact control for PPARgamma SRC-3 recruitment agonists, biochemical, TR-FRET ratio | TR-FRET artefact counter-screen, PPARgamma/SRC-3 format; hits give high values | TR-FRET ratio at 8 µM | 99,000 compounds, 0.39% hits | AID 1048, 2008
PPARg SRC-3 ag – PPARgamma agonists recruiting SRC-3 coactivator, primary screen, biochemical; Peroxisome proliferator-activated receptor gamma (Homo sapiens), P37231; biochemical PPARgamma/SRC-3 coactivator recruitment assay; activation, % at 8 µM; 200,000 compounds, 0.26% hits; in the data active = activation above about 23%
PPARg SRC1 recr – PPARgamma agonists recruiting SRC-1 coactivator, primary screen, biochemical. Peroxisome proliferator-activated receptor gamma (Homo sapiens), P37231. AID 631, 2007. activation, % at 8 µM. 200,000 compounds, 0.41% hits. PPARgamma-SRC-1 coactivator recruitment biochemical assay; in the data active = activation above about 19%
A number is an active result. In the library only some 0.84% were active in any assay of this set; here they are far more common. Rule as the data show it, unless noted: active = TR-FRET ratio above about 2000; inactive = the rest.

For Oc1ccc(NCc2cccc(OCc3ccc(F)cc3)c2)cc1 the results were SRC1 TRFRET art inactive, PPARg SRC2 recr inactive, TR-FRET SRC-2 ct inactive, SRC3 TRFRET art inactive, PPARg SRC-3 ag inactive and PPARg SRC1 recr 23.1.
Screening CS(=O)(=O)N1N=C(c2ccco2)CC1c1ccc(Cl)cc1Cl (configuration not stated) returned SRC1 TRFRET art inactive, PPARg SRC2 recr inactive, TR-FRET SRC-2 ct inactive, SRC3 TRFRET art inactive, PPARg SRC-3 ag inactive and PPARg SRC1 recr inactive.
`CCN(Cc1ccncc1)C(=O)C1CCN(S(=O)(=O)c2cccs2)CC1` gave PPARg SRC2 recr inactive, TR-FRET SRC-2 ct inactive, PPARg SRC-3 ag inactive and PPARg SRC1 recr inactive.
N#Cc1ccc(-c2ccccc2)nc1SCC(=O)c1cc2ccccc2oc1=O was read as PPARg SRC2 recr inactive, TR-FRET SRC-2 ct inactive, PPARg SRC-3 ag inactive and PPARg SRC1 recr 64.
Screening N#Cc1cccc(NC(=O)CSc2ccc3c4c(cccc24)C(=O)c2ccccc2-3)c1 returned PPARg SRC2 recr inactive, TR-FRET SRC-2 ct inactive, PPARg SRC-3 ag inactive and PPARg SRC1 recr inactive.
CCc1cc2cc(C(=O)Nc3ccc(C)cc3)sc2s1 was read as PPARg SRC2 recr 24, TR-FRET SRC-2 ct inactive, PPARg SRC-3 ag inactive and PPARg SRC1 recr inactive.
`COc1ccc(C(=O)NNC(=O)CCn2nnc(-c3ccc(Cl)cc3)n2)cc1OC` gave SRC1 TRFRET art inactive, PPARg SRC2 recr inactive, TR-FRET SRC-2 ct inactive, SRC3 TRFRET art inactive, PPARg SRC-3 ag inactive and PPARg SRC1 recr inactive.
O=C(CNC(=O)c1cccs1)OCC(=O)c1ccc2ccccc2c1 was read as PPARg SRC2 recr inactive, TR-FRET SRC-2 ct inactive, PPARg SRC-3 ag inactive and PPARg SRC1 recr inactive.
For CC(=O)NC(C)c1nc2ccccc2n1CC(=O)NC(C)CCc1ccccc1 (configuration not stated) the results were SRC1 TRFRET art inactive, PPARg SRC2 recr inactive, TR-FRET SRC-2 ct inactive, SRC3 TRFRET art inactive, PPARg SRC-3 ag inactive and PPARg SRC1 recr inactive.
`Cc1ccc(CN2CCN(Cc3cccc(OCCO)c3)CC2CCO)o1` (configuration not stated) gave SRC1 TRFRET art inactive, PPARg SRC2 recr 22, TR-FRET SRC-2 ct inactive, SRC3 TRFRET art inactive, PPARg SRC-3 ag inactive and PPARg SRC1 recr inactive.
`COc1ccc2c(C)cc(SCC(=O)c3ccc4c(c3)OCO4)nc2c1` gave PPARg SRC2 recr inactive, TR-FRET SRC-2 ct 3035, PPARg SRC-3 ag inactive and PPARg SRC1 recr inactive.
`CCOC(=O)Nc1cccc(NC(=O)c2ccccc2F)c1` gave SRC1 TRFRET art 2378, PPARg SRC2 recr inactive, TR-FRET SRC-2 ct inactive, SRC3 TRFRET art inactive, PPARg SRC-3 ag inactive and PPARg SRC1 recr inactive.
`Cc1nn(-c2ccccn2)c2c1-c1nc(N)ncc1CC2` gave PPARg SRC2 recr inactive, TR-FRET SRC-2 ct inactive, PPARg SRC-3 ag inactive and PPARg SRC1 recr inactive.
Screening COc1ccc(OCC(=O)NNC(=O)CCc2ccccc2)cc1 returned SRC1 TRFRET art inactive, PPARg SRC2 recr inactive, TR-FRET SRC-2 ct inactive, SRC3 TRFRET art inactive, PPARg SRC-3 ag inactive and PPARg SRC1 recr inactive.
Cc1ccc2nc(-c3cccnc3SCC(=O)N3c4ccccc4CC3C)[nH]c2c1 (configuration not stated) was read as PPARg SRC2 recr inactive, TR-FRET SRC-2 ct 2147, PPARg SRC-3 ag inactive and PPARg SRC1 recr inactive.
For CCOC(=O)C1=C(C)Nc2ccccc2N=C1NC(=O)C(c1ccccc1)c1ccccc1 the results were SRC1 TRFRET art inactive, PPARg SRC2 recr inactive, TR-FRET SRC-2 ct inactive, SRC3 TRFRET art 2077, PPARg SRC-3 ag inactive and PPARg SRC1 recr inactive.
O=C(Nc1nc(-c2nc3ccccc3s2)cs1)C1COc2ccccc2O1 (configuration not stated) was read as SRC1 TRFRET art 2597, PPARg SRC2 recr inactive, TR-FRET SRC-2 ct 1973, SRC3 TRFRET art inactive, PPARg SRC-3 ag inactive and PPARg SRC1 recr inactive.
Screening CCOC(=O)c1c(NC(=O)CSc2c[nH]c3ccccc23)sc2c1CCC2 returned SRC1 TRFRET art inactive, PPARg SRC2 recr inactive, TR-FRET SRC-2 ct inactive, SRC3 TRFRET art 4916, PPARg SRC-3 ag inactive and PPARg SRC1 recr inactive.
For CCOC(=O)C1(Cc2cccc(OC)c2)CCN(Cc2cccnc2)CC1 the results were SRC1 TRFRET art inactive, PPARg SRC2 recr inactive, TR-FRET SRC-2 ct inactive, SRC3 TRFRET art inactive, PPARg SRC-3 ag inactive and PPARg SRC1 recr inactive.
For COc1cccc(NC(=O)COC(=O)c2ccc(F)cc2F)c1 the results were SRC1 TRFRET art inactive, PPARg SRC2 recr inactive, TR-FRET SRC-2 ct inactive, SRC3 TRFRET art inactive, PPARg SRC-3 ag inactive and PPARg SRC1 recr inactive.
Screening O=C(CCC1CCCN(C(=O)C2=CCCCC2)C1)N1CCN(c2ccccn2)CC1 (configuration not stated) returned SRC1 TRFRET art inactive, PPARg SRC2 recr inactive, TR-FRET SRC-2 ct inactive, SRC3 TRFRET art inactive, PPARg SRC-3 ag inactive and PPARg SRC1 recr 25.
`CC(C)CCSc1nc(N)c(C#N)cc1C#N` gave PPARg SRC2 recr inactive, TR-FRET SRC-2 ct 2957, PPARg SRC-3 ag inactive and PPARg SRC1 recr inactive.
`CCc1cccc(C)c1NC(=S)NCc1ccc2c(c1)cc(C)n2C` gave SRC1 TRFRET art inactive, PPARg SRC2 recr inactive, TR-FRET SRC-2 ct inactive, SRC3 TRFRET art 2094, PPARg SRC-3 ag inactive and PPARg SRC1 recr inactive.
Screening COC(=O)C1=C(C)NC(=O)CC1c1cc2c(cc1Br)OCO2 (configuration not stated) returned SRC1 TRFRET art inactive, PPARg SRC2 recr inactive, TR-FRET SRC-2 ct inactive, SRC3 TRFRET art 2175, PPARg SRC-3 ag inactive and PPARg SRC1 recr inactive.
`Cn1c(=O)c(C(=O)NC2CCCCCCC2)c(O)c2ccccc21` gave SRC1 TRFRET art 3217, PPARg SRC2 recr inactive, TR-FRET SRC-2 ct inactive, SRC3 TRFRET art inactive, PPARg SRC-3 ag inactive and PPARg SRC1 recr 50.
`CC(C)Cc1nc2sc3c(NCc4ccco4)ncnc3c2c2c1COC(C)(C)C2` gave PPARg SRC2 recr 106, TR-FRET SRC-2 ct 4130, PPARg SRC-3 ag inactive and PPARg SRC1 recr inactive.
For CS(=O)(=O)Nc1ccc(C(=O)Nc2ccc(S(=O)(=O)N3CCCC3)cc2)cc1 the results were SRC1 TRFRET art inactive, PPARg SRC2 recr inactive, TR-FRET SRC-2 ct 1992, SRC3 TRFRET art inactive, PPARg SRC-3 ag inactive and PPARg SRC1 recr inactive.
For O=C(CN(CCc1ccccc1)C(=O)c1csnn1)NC1CCCC1 the results were SRC1 TRFRET art inactive, PPARg SRC2 recr inactive, TR-FRET SRC-2 ct inactive, SRC3 TRFRET art inactive, PPARg SRC-3 ag inactive and PPARg SRC1 recr inactive.
`CC(C)(C)c1ccc(C(=O)NCC(=O)OCC(=O)c2ccc3c(c2)-c2ccccc2C3)cc1` gave SRC1 TRFRET art 2576, PPARg SRC2 recr inactive, TR-FRET SRC-2 ct 2064, SRC3 TRFRET art inactive, PPARg SRC-3 ag inactive and PPARg SRC1 recr inactive.
